Assay results reported in PubChem BioAssay (NCI).
Compounds without any hit were thinned out: in the full panel of roughly 83,000, 20% have a hit.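 Cell lines were cultured in 96-well plates, exposed to a single compound concentration, and assessed for percent growth 48 hours later.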 Values without a mark were called inactive. Active and inactive are the calls of the source. The calls were made as follows: active = growth percent below 10; inactive = the rest.

Each molecule was assayed on HL-60(TB) leukemia (assay: NCI-60 one-dose screen, 48 h (100 = growth as untreated, 0 = no growth, -100 = all killed)). Details: 10 µM unless noted.

SMILES	growth
COc1ccc(/C=N/NC(=O)c2cnn3c2NC(c2ccccc2)C3)cc1OC1CCCC1 (stereo not given)	101%
CCOC(=O)c1sc(Nc2ncccn2)nc1-c1ccccn1	109%
CCCCCCCCCCCCSC1=CC(=O)C=CC1=O	-32.3% (active)
C#C[C@@]1(O)[C@@H](CO)O[C@@H](n2ccc3c(N)ncnc32)[C@@H]1O	-25.5% (active)
CCOC(=O)N1CCc2c(sc3nc4nc[nH]n4c(=O)c23)C1	103%
COc1ccc(-c2nn(-c3cccc(NC(=O)c4cc(C(F)(F)F)cc(C(F)(F)F)c4)c3)cc2-c2ccncc2)cc1Cl	88.9%
O=C1CC23OC(C(O)c4ccccc4N12)C1C(c2ccccc2)=NOC13 (stereo not given)	8.01% (active)
CC(=O)Nc1ccc(OC(=O)c2ccccc2O)cc1	102%
CCOc1cc(\C=N/N=C(N)/C(N)=N\N=C/c2ccc(O)c(OCC)c2)ccc1O	121%
O=C(/C(=C\c1ccc([N+](=O)[O-])cc1)S(=O)Cc1ccc(F)cc1)c1ccc(F)cc1 (stereo not given)	5.72% (active)
CC(=O)Nc1ccc(C(=O)/C=C/c2ccccc2)cc1	53.9%
C#COc1cccc(Nc2ncnc3cc(NC(=O)[C@@H](C)Cl)ccc23)c1	10.9% [6.25 µM]
Fc1ccc(/C=C/c2cc(/C=C/c3ccc(F)cc3)n(-c3cc(F)cc(F)c3)n2)cc1	78.9%
N#C/C(=C\c1ccc([N+](=O)[O-])s1)c1nc2cc(Br)ccc2s1	17.7%
CCN1C(=O)N(CC)C2C1NC(=S)N2/N=C/C=C/c1ccccc1 (stereo not given)	-39.2% (active)
COc1ccc(NC(=S)Nc2ccccn2)cc1	84.9%
Oc1ccccc1/C=N/NC(=S)NC1CC2C=CC1C2 (stereo not given)	58.3%
Cc1nc([C@H]2CC[C@H]3[C@@H]4CCC5=CC(=O)CC[C@]5(C)[C@H]4CC[C@]23C)cs1	4.93% (active)
OCc1ccccc1F	135%
CC(=O)Oc1cccc(S(=O)(=O)n2cc(C(=O)C(=O)Nc3ccncc3)c3ccccc32)c1	56.1%

SMILES	growth
Cc1ccc(-c2nc3nc(-c4ccc(Br)cc4)nc(N4CCCNCC4)c3o2)cc1	-47.3% (active)
C[C@H]1Oc2cc(cnc2N)-c2c(nn(C)c2C#N)CN(C)C(=O)c2ccc(F)cc21	77%
COc1ccc(-c2nnc(SCC(=O)Nc3ccc(C(=O)/C=C/c4ccc(Cl)cc4)cc3)o2)cc1OC	93.1%
O=C1C(=O)c2cccnc2-c2ncccc21	-21% (active)
COc1cc(/C=C2\C(=O)Nc3ccccc32)cc(OC)c1O	1.88% (active)
O=C(Nc1cccc(-n2cc(-c3ccncc3)c(-c3ccc(Cl)c(O)c3)n2)c1)c1ccccc1	167%
CCC1S/C(=N\N=C(\C)c2cc3cc(Cl)ccc3o2)N(c2ccccc2)C1=O (stereo not given)	103%
O=C1C(Cl)=C(SC2=NCCN2)C(=O)c2ccccc21	81.4%
Brc1ccc(/C=C(/C2=NCCN2)n2ccc3ccccc32)cc1	26.2%
COC(=O)[C@]12CC[C@@H](C)[C@H](C)[C@@H]1C1=CC[C@@H]3[C@@]4(C)C[C@@H](O)[C@H](O)[C@@](C)(CO)[C@@H]4[C@H](O)C[C@@]3(C)[C@]1(C)CC2	-27.4% (active)
COc1ccc(-c2c[nH]c(C(=O)O)c2-c2cc(OC)c(OC)c(OC)c2)cc1	-13.8% (active)
CC(C)c1ccc(C(=O)OC(=O)c2ccc(C(C)C)cc2)cc1	51.3%
COc1ccc(-c2nc(N)n(C(=S)Nc3ccccc3)n2)cc1	96.4%
O=[N+]([O-])c1ccc(N/N=C\c2cc(Cl)ccc2O)nc1	-2.47% (active)
CC(C)Cn1c2c(c(=S)[nH]c1=O)CCC2	107%
Nc1ccn(C2CC(O)C(CO)O2)c(=O)n1 (stereo not given)	86.1%
C=C(OC(C)=O)c1ccccc1	72.9%
CC1(C)OC(=O)C(=Cc2ccccc2Br)C(=O)O1	98.5%
O=C(N/N=C/[C@H](O)[C@@H](O)[C@@H](O)[C@H](O)CO)c1ccc(NC(=O)c2cccnc2)cc1	101%
COc1cc(NS(=O)(=O)c2ccc(N)cc2)ncn1	105%
